Test results as given in PubChem BioAssay (NCI).
The panel holds about 83,000 compounds, 20% with a hit somewhere; the sample as a whole holds those more often.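 For each line, cells grew in 96-well plates with the test compound present at a single concentration for 48 hours.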 Values without a mark were called inactive. The source made the active and inactive calls.

system: IGROV1 ovarian; experiment: NCI-60 one-dose screen, 48 h (100 = growth as untreated, 0 = no growth, -100 = all killed); settings: 10 µM unless noted
Description: Growth inhibition of the IGROV1 human tumor cell line is measured as a screen for anti-cancer activity. Cells are grown in 96 well plates and exposed to the test compound for 48 hours. Compounds are tested at a single concentration, which is 10^-5 M for most compounds. The reported endpoint is percent growth (GI% or GIPRCNT), where numbers from 0 - 100% represent growth inhibition, and numbers from -100% - 0 represent cell death. For example, a value of 40 represents 60% growth inhibition. A value of 0 means no net growth occurred over the course of the experiment. A value of -40 indicates 40% of cells at the beginning of the experiment died by the end of the experiment. A value of -100 means all cells are dead at the end of the experiment.
NCI-60 Human Tumor Cell Lines Screen was performed using the standard one-dose NCI protocol, which is described in more detail at https://dtp.cancer.gov/discovery_development/nci-60/default.htm.
Compounds with GIPRCNT values below 10 were considered active. Activity score was based on GIPRCNT using the following formula: […]
Score is 0 for GIPRCNT values of 100 or above, 50 for GIPRCNT values of 0, and 100 for GIPRCNT values of -100.

SMILES	growth
CCn1cnc2c1c(=O)[nH]c(=O)n2CC1CCC(CNS(=O)(=O)c2ccc(OC3CCOCC3)c(F)c2)CC1 (stereo not given)	62.6%
COc1cc(Nc2nc(NCCN)nc3cc[nH]c(=O)c23)cc(OC)c1	57.8%
O=C(COc1ccc(/C=C2\Cc3ccc(Cl)cc3C2=O)cc1)Nc1nc2ccccc2s1	-61.5% (active)
CCCCNC(=O)Oc1ccc(/C(=C(\C)c2ccc(Cl)cc2)c2ccc(OCCN3CCCCC3)cc2)cc1	83.5%
Cc1[nH]c(C(=O)Nc2ccc(C(=O)NCCN)cc2OC(C)C)c(Cl)c1Cl	64.1%
O=C(Nc1c2ccccc2nc2ccccc12)c1ccccc1CN1C(=O)c2ccccc2C1=O	21.4%
Cc1cccc2c3c(sc12)C(c1ccc(Cl)cc1)C(C#N)=C(/N=C/c1ccc(Cl)cc1)O3 (stereo not given)	21.9%
COc1cc(C(=O)N/N=C/c2cc3cc(OCc4ccccc4)ccc3nc2OC)cc(OC)c1OC	111%
Cc1nc(/N=C(\N)NC(=O)Nc2cccc(Cl)c2)sc1C	63.1%
O=c1c2cc(C(F)(F)F)ccc2sc2c(NCCCNCCO)nc3ccccc3c12	15%
CCOC(=O)/C=C1\S/C(=N\Nc2ccc([N+](=O)[O-])cc2[N+](=O)[O-])N(Cc2ccccc2)C1=O	88.5%
COc1c(C2CC(=O)Nc3c2c(C)nn3-c2nc3ccccc3[nH]2)cc2c(c1OC)OCO2 (stereo not given)	48.8%
COc1c(B(O)O)cc(F)cc1-c1nc2ccc3[nH]ncc3c2c2c1CCCC2	10.6%
COc1ccc(-c2cc3c4c(nc5ccccc5c4c2)CC(c2cc(OC)c(OC)c(OC)c2)O3)cc1 (stereo not given)	52.5%
O=C(Nc1ccc(Br)cc1F)c1cc(Br)ccc1O	15.3%
O=C(CSc1nc2ccccc2[nH]1)Nc1cccc(Cl)c1	96.2%
COc1cc(/C=C2\C(=O)Nc3ccc(Br)cc32)cc(OC)c1OC	43%
CC(C)(C)NC(=O)C(OC(=O)c1cccc(Cl)c1)c1ccc(Cl)cc1 (stereo not given)	104%
CC1=C(SCCC(=O)OC(C[Se]C2=C(C)C(=O)c3ccccc3C2=O)C(=O)NC(C)(C)C)C(=O)c2ccccc2C1=O (stereo not given)	-27.9% (active)
Cc1cc(N2CCCC2)nc(N(CCCNc2ccnc3cc(Cl)ccc23)Cc2ccccn2)n1	50.7%

SMILES	growth
CNC(C)[C@H]1CCC2C3CCC4C[C@@H](N(C)C(=O)c5ccccc5)CC[C@]4(C)C3CC[C@@]21C (stereo not given in full)	22.8%
COc1ccc(NC2=C(Br)C(=O)C(C)=C(C)C2=O)cc1	41.3%
COc1ccc2c(c1)nc(NNC(=O)c1cnccn1)c1cccn12	16.3%
Cc1ccc(C(=O)N/N=C/c2cccc(Oc3ccccc3)c2)cn1	24%
O=C(Nc1nc2ccc(F)cc2s1)c1cccnc1Nc1ccc(Cl)cc1Cl	30.5%
COc1cc(/C=C/C(=O)/C=C/c2cc(OC)c3c(c2OC)OCO3)c(OC)c2c1OCO2	29.8%
COC(=O)Nc1ccc(-c2nc(-c3cccc(OC)c3)c(-c3ccnc(Br)c3)[nH]2)cc1	72.5%
Cc1nc2ccccc2c(/C=C/c2ccc(Cl)cc2)c1C(=O)/C=C/c1ccc(C(F)(F)F)cc1	-85.5% (active)
COc1ccc(-c2nc3sc(-c4ccccc4)cn3n2)cc1	47.8%
COc1ccc2[nH]c(-c3ccccc3)c(/C=C(\C#N)S(=O)(=O)c3ccccc3)c2c1	67%
COc1ccc(S(=O)(=O)n2c3ccccc3n3ncc(-c4nnc(C)o4)c23)cc1	34.4%
COc1ccc(-c2cc(-c3cc(OC)c(OC)c(OC)c3)nc(N3CCOCC3)c2C#N)cc1	77.6%
CCOC(=O)c1sc2ncc(-c3ccc(OC)cc3)n2c1C	81.4%
CCCCCCCCCCCCCCCCCCOc1ccccc1CC(=O)OCC[N+](CC)(CC)CC	-26.9% (active)
CSc1nc2ccc(C)cc2cc1/C=N/O	87.8%
CCCCN(C)N=Nc1ccc(C(N)=O)cc1	89.1%
Cc1c(C(=O)/C=C/Nc2c(Cl)cc(S(N)(=O)=O)cc2Cl)sc2nc3ccccc3n12	111%
O=C1c2ccccc2NC(n2sc3ccccc3c2=O)N1c1ccccc1 (stereo not given)	96.5%
CC(C)C(=O)Nc1ccc(-c2nc(-c3cccc(OCCN4CCOCC4)c3)c(-c3ccnc(Br)c3)[nH]2)cc1	68.7%
N/C(=N\c1nc2ccccc2s1)NC(=O)Nc1cccc2ccccc12	33.6%
